GLP1R inv ag: GLP-1 receptor (human) inverse agonism; Potency, µM (titrated, usually from 38.3 µM), inactives show top-dose activity change, negative = inhibition, most hits filed as inhibitors; HEK293 GLP-1R CRE-luciferase, luminescence, 24 h; GLP-1R form is constitutively active; 410,000 tested, 1.6% active; further: on the % scale 0 is the no-effect control and ±100 the full control effect; nearly all actives have a fitted effect of over 55% in size
Target sequence (P43220 whole entry, looked up): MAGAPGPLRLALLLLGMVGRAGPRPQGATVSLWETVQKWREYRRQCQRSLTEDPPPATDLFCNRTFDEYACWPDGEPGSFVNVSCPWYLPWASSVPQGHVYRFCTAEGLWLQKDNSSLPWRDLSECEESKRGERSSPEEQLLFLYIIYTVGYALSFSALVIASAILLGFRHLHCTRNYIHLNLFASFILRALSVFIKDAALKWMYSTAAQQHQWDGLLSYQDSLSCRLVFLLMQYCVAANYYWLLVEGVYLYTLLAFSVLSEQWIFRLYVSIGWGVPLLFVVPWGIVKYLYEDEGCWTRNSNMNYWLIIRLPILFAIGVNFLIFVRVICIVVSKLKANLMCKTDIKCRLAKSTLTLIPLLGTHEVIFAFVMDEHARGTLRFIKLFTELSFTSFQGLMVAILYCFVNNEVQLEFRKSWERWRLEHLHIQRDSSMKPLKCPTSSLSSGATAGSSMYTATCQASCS
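HEK293 cells stably co-expressing constitutively active GLP-1R and a cAMP-responsive luciferase reporter were seeded in DMEM with 10% Nu serum, given compounds after 12 h, and incubated 24 h at 37 deg C. Luminescence was then read.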
PTHR1 agonist: activates the human parathyroid hormone receptor PTHR1; Potency, µM (doses to about 115 µM), inactives show at the highest dose activation, most hits filed as activators; HEK293 GP2 PTHR1 cells, GloSensor cAMP luminescence, 1 h; 410,000 tested, 0.075% active; further: nearly all actives have a fitted effect of over 55% in size
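HEK-293-derived GP2 cells expressing PTHR1 and a GloSensor cAMP reporter, 3,000/well, plated overnight, given luciferin plus IBMX (each 0.5 mM as added) for 1 h at 37 °C, then compound for 1 h at 37 °C. Luminescence was read after 15 min at room temperature.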
GRP78 ERSR act: ER stress response induction in glioma. AID 602332. U87-MG GRP78 promoter luciferase reporter, 16 h. Potency, µM, for the others: at the top dose activation, actives largely listed as activators. 420,000 tested, 0.02% active; further: series mostly up to about 76 µM; % of control where 0% means no effect; nearly all actives have a fitted effect of over 35% in size
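Stably transfected U87-MG glioma cells carrying a GRP78-based luciferase sensor; 16 h compound incubation. Luminescence end-point read 10 min after Bright-Glo addition at room temperature.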
GLP1R ag: agonists of human GLP-1 receptor | P43220 | HEK293 GLP-1R CRE-luciferase, luminescence, 4-6 h; cells express a hypersensitive GLP-1R form | Potency, µM (highest dose often 45.6 µM), for inactives: top-dose activation, most hits filed as activators | 380,000 tested, 0.007% active; further: % of control where 0% means no effect
GLS inhibitor: inhibitors of human glutaminase (GLS); O94925; GLS enzymatic activity, qHTS titration; Potency, µM (top dose mostly 45.5 µM), without a hit: at the highest dose activity change, negative = inhibition, hits mostly inhibitors; 410,000 tested, 0.21% active; AID 624170; further: on the % scale 0 is the no-effect control and ±100 the full control effect
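Two-point fluorescence kinetic (t0, 30 min RT) for hKGA; glutamate detected via glutamate oxidase–HRP–Amplex Red. Substrate: 1 mM L-glutamine solution; buffer 45 mM KH2PO4, pH 8.2.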
12-LOX inh: inhibitors of human 12S-lipoxygenase ALOX12; P18054; purified 12hLO, xylenol orange hydroperoxide absorbance; Potency, µM (series often up to 108 µM), without a hit: at the top dose activity change, negative = inhibition, hits mostly inhibitors; 580,000 tested, 1.1% active; further: on the % scale 0 is the no-effect control and ±100 the full control effect
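Hydroperoxide product was detected by ferrous iron/xylenol orange as the 573 to 405 nm absorbance ratio. Arachidonic acid at 40 uM (final) was turned over for 30 min at room temperature by 150 nM human 12hLO, pH 7.0 Hepes buffer, after 15 min compound preincubation.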
An asterisk follows results filed as active; i = inactive; u = inconclusive; x = no result given; [ ] = dose if it differs, or a comment. Only some compounds are listed: those with a hit (about 2.3% of all), similar ones and a draw of the others. The call rests on the fitted dose curve; in most records, active means well fitted curve in the direction sought with a large enough effect; inconclusive means small, poorly fitted or top-dose-only effect, or another doubt; inactive means no such curve, though single readings can be large; an effect the other way counts as inactive or inconclusive. Potency means the concentration at half of the fitted maximal effect.

SMILES | GLP1R inv ag | PTHR1 agonist | GRP78 ERSR act | GLP1R ag | GLS inhibitor | 12-LOX inh
CC(=O)N1c2c(cc(Br)cc2S(=O)(=O)NCC2COc3ccccc3O2)CC1C (configuration not stated) | -2% | -14% | 40µM* | 0% | 2% | -20%
Cc1ccc(O)c(-c2cc(-c3cccc(Br)c3)n[nH]2)c1 | 10µM* | -16% | 2% | 19% | -3% | u
Clc1ccc(CSc2ncnc3c2ncn3C2CCCCO2)cc1 (configuration not stated) | 11µM* | -28% | 7% | 31% | -4% | 7%
CCCn1c(=O)[nH]c(=O)c2c1nc(-c1ccc(OCC#N)c(OC)c1)n2CCOC | x | x | x | x | x | 14%
O=C(/C=C/c1ccc2c(c1)OCCCO2)OCc1ccccn1 | x | x | x | x | x | -27%
Cc1ccc(C2=NNC(c3ccc(Cl)cc3)=Nc3ccccc32)o1 | 7.9µM* | -19% | 7% | 4% | 10% | -21%
CCc1cccc(NC2c3ccccc3C(=O)N2c2ccc(C)cn2)c1 (configuration not stated) | 13µM* | -6% | 4% | 0% | 12% | -1%
O=C(CNC(=O)c1ccccc1)OCc1cc(=O)oc2cc(O)ccc12 | x | x | x | x | x | 0%
COc1ccccc1NC(=O)c1ccccc1NC(=O)c1ccccc1C(=O)O | 3% | -18% | 0% | 0% | 3% | 1.8µM*
Cc1ccc(NC(=O)CN2C(=O)NC3(CCCCCC3)C2=O)cc1Cl | u | -13% | -4% | 0% | 0% | 291%
Cc1ccc(S[C@@H](CCN2CC[C@H](C(C)(C)C)CCC2=O)c2ccccc2)cc1 | 10µM* | -59% | 10% | -4% | 2% | u
COc1ccc(-c2cc(C(=O)N(C)C)c3ccccc3n2)cc1 | x | x | x | x | x | 1%
CC(C)CCn1c(Sc2nc3ccccc3o2)nc2c1c(=O)[nH]c(=O)n2C | 4.5µM* | -23% | 2% | 0% | 2% | u
Cc1cc(N2CCN(C)CC2)ccc1NC(=O)c1ccc(-c2ccc(Cl)cc2)o1 | 11µM* | 3% | -12% | 12% | 20% | -23%
CCCc1cc(=O)[nH]c(SCC(=O)N2CCN(S(=O)(=O)c3ccc(C)c(C)c3)CC2)n1 | x | x | x | x | x | 6%
CCCN(CC(=O)Nc1ccccc1C)CC(=O)Nc1ccc(Br)cc1F | 10µM* | i | 0% | 12% | 0% | u
COc1ccccc1-c1cnc(Nc2cccc(N[S+](C)(=O)[O-])c2)c2c1CCO2 | x | x | x | x | x | -6%[176 µM]
NC(=O)c1ccc(COC(=O)c2c(F)cccc2F)cc1 | x | x | x | x | x | 21%
COc1cc(NC(=O)c2nc3ccccc3nc2OC)cc(OC)c1OC | x | x | x | x | x | -7%
CCCCN(CC)c1ccc(NS(=O)(=O)c2ccc(C(C)=O)cc2)cc1C(=O)O | x | x | x | x | x | -80%
N#CCCCC#Cc1ccc2c(c1)COc1c3ccccc3nn1-2 | 2.5µM* | -45% | -10% | -4% | 0% | -10%
Cc1cccnc1NC(=S)Nc1ncccc1C | 20% | i | -2% | 0% | 15% | -12%
COc1cccc(-n2nc(C(=O)Nc3cccc(C(F)(F)F)c3)c3ccccc3c2=O)c1 | x | x | x | x | x | -2%
COC(=O)c1c(NC(=S)NN2CCN(C)CC2)sc2c1CCC(C)C2 (configuration not stated) | 10µM* | -21% | -12% | 15% | -1% | -23%
CC1=C(C)CC(C(=O)NC(c2ccccc2)c2ccccc2)C(C(=O)O)C1 (configuration not stated) | x | x | x | x | x | 1%
SMILES | GLP1R inv ag | PTHR1 agonist | GRP78 ERSR act | GLP1R ag | GLS inhibitor | 12-LOX inh
Oc1ccc(Nc2nc(N3CCCC3)c3ccccc3n2)cc1 | u | -5% | 1% | -16% | 39% | u
O=c1oc2cc(O)ccc2c2oc3cc(O)ccc3c12 | 7% | i | 4% | 1% | 7.9µM* | -9%
S=C(c1ccc(-c2ccc(Cl)cc2)o1)N1CCCCC1 | u | -35% | 3% | 10% | -2% | 16µM*
CCn1c(SCC(=O)Nc2ccc(C)cc2)nc(O)cc1=O | -12% | i | -3% | 2% | 6% | -13%
CSc1cccc(N2CC(C(=O)Nc3cccc(S(=O)(=O)N4CCCC4)c3)CC2=O)c1 (configuration not stated) | u | -24% | -4% | -23% | 1% | 28µM*
O=C1NCCCCCCN(Cc2ccncc2)[C@@H]2CN(C(=O)Nc3ccc4c(c3)OCCO4)CC[C@H]12 | x | x | x | x | x | 3%

From PubChem
